Data published in the supplement of paper PMC10849652.
The full data set covers some 7,900 targets. This sample favours those with a hit. About 0.6% of all pairs of compound and target were hits. Unmarked numbers belong to inactive results.

Columns and labels:
Test in all cases: log2 fold change, soluble protein after heating vs DMSO (PISA); higher = thermal stabilisation; K562 cells, 10 uM, 30 min; active = over 0.2 and 3.5 SD of the protein, either way, in both replicates (recomputed)
[1] = compound: C#Cc1cccc(Nc2ncnc3cc(OCCOC)c(OCCOC)cc23)c1 [erlotinib]
Outline: (§1)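 Soluble protein was quantified by TMTpro 16plex LC-MS/MS after channel sums were equalised. It was obtained as the supernatant after 21,000xg for 90 min from pooled aliquots of K562 cells (2×10^6 cells/mL, 10 μM compound, 30 min) heated for 3 min across 48°C-58°C and extracted in PBS with 0.5% NP-40 at 4°C. Thermal stability values are relative to control samples and come from duplicates. They are given as log2 fold changes.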

[2] = compound: C1=CC(=C(C=C1Cl)C2=NC3=NC=CN=C3C(=N2)NC4=CC=NC=C4)F
Outline: as §1

[3] = compound: C1=CC(=CC=C1C2=NC3=C(N2)C=C(C=C3)C(=O)N)OC4=CC=C(C=C4)Cl
Outline: as §1

[4] = compound: C1CCN(C1)C(=O)NC2=CC=CC(=C2)NC3=NC=C(C(=N3)NCCC4=CN=CN4)Br
Outline: as §1

[5] = compound: C1CN(CCC1(CC2=CC=C(C=C2)Cl)N)C3=NC=NC4=C3C=CN4
Outline: as §1

[6] = compound: CC(C)(O)CC(=O)NCCn1ccc2ncnc(Nc3ccc(Oc4cccc(C(F)(F)F)c4)c(Cl)c3)c21
Outline: as §1

[7] = compound: CC(C)C1=C2N=C(C=C(N2N=C1)NCC3=CC=CC=C3)NCCCCCCN
Outline: as §1

[8] = compound: CC1=C(C2=C(C=C1)C(=O)C3=CC=CC=C3N2CCCN)C
Outline: as §1

[9] = compound: C1=CC=C(C=C1)C2=NC(=C(N2)C3=CC=NC=C3)C4=CC(=C(C=C4)Cl)O
Outline: as §1

[10] = compound: CC(C)(C)Cn1c(N)nc2ccc(-c3[nH]c(C(C)(C)C)nc3-c3ccc(F)cc3)nc21 [ralimetinib]
Outline: as §1

[11] = compound: CC(C)C[C@@H](C=O)NC(=O)[C@H](CC(C)C)NC(=O)[C@H](CC(C)C)NC(=O)OCc1ccccc1
Outline: as §1

[12] = compound: C/C(=N\NC(=O)C1=CC(=CC=C1)S(=O)(=O)N2CCOCC2)/C3=C(C=CC(=C3)Cl)O
Outline: as §1

[13] = compound: C1=CC2=C(C=CC(=C2)/C=C\3/C(=O)NC(=NCC4=CC=CS4)S3)N=C1
Outline: as §1

[14] = compound: C1=CC2=NC=CN=C2C=C1/C=C/3\C(=O)NC(=O)S3
Outline: as §1

[15] = compound: C1=CC=C2C(=C1)C3=NNC4=CC=CC(=C43)C2=O
Outline: as §1

[16] = compound: C1COCCN1CCN2C3=CC=CC=C3N=C2NC(=O)C4=CC(=CC=C4)[N+](=O)[O-] [IRAK-1-4 Inhibitor I]
Outline: as §1

[17] = compound: C=CC(=O)N1CCC[C@@H](n2nc(-c3ccc(Oc4ccccc4)cc3)c3c(N)ncnc32)C1 [ibrutinib]
Outline: as §1

[18] = compound: CC(=O)c1cnc2ccc(-c3cc(Cl)c(O)c(Cl)c3)nc2c1N[C@H]1CC[C@H](CN(C)C)CC1
Outline: as §1

[19] = compound: CC(C)N(C[C@H]1O[C@@H](n2cnc3c(N)ncnc32)[C@H](O)[C@@H]1O)[C@H]1C[C@@H](CCc2nc3cc(C(C)(C)C)ccc3[nH]2)C1 [pinometostat]
Outline: as §1

[20] = compound: CC1=C(C(CC(=O)N1)C2=CC=C(C=C2)C(F)(F)F)C(=O)NC3=C(C=C4C(=C3)C=NN4)F
Outline: as §1

## ERF (UniProt P50548)
[1]
  log2 fold change: -0.448
[2]
  log2 fold change: 0.127
[3]
  log2 fold change: -0.036
[4]
  log2 fold change: 0.058
[5]
  log2 fold change: 0.13
[6]
  log2 fold change: 0.093
[7]
  log2 fold change: 0.186
[8]
  log2 fold change: 0.094

## EEF2K (UniProt O00418)
[1]
  log2 fold change: -0.064
[2]
  log2 fold change: -0.137
[3]
  log2 fold change: -0.024
[9]
  log2 fold change: 0.027
[10]
  log2 fold change: 0.126
[6]
  log2 fold change: -0.047
[7]
  log2 fold change: -0.245
[11]
  log2 fold change: 0.169

## EIF4G3 isoform 3 (UniProt O43432)
[1]
  log2 fold change: 0.047
[12]
  log2 fold change: 0.01
[3]
  log2 fold change: -0.083
[13]
  log2 fold change: 0.041
[14]
  log2 fold change: -0.046
[9]
  log2 fold change: -0.028
[15]
  log2 fold change: 0.071
[4]
  log2 fold change: -0.049
[5]
  log2 fold change: -0.125
[16]
  log2 fold change: 0.012
[17]
  log2 fold change: 0
[18]
  log2 fold change: -0.074
[10]
  log2 fold change: -0.003
[7]
  log2 fold change: -0.079
[11]
  log2 fold change: 0.017
[19]
  log2 fold change: 0.079
[20]
  log2 fold change: -0.227
[8]
  log2 fold change: 0.03

## DLK1 (UniProt P80370)
[2]
  log2 fold change: 0.028
[16]
  log2 fold change: 0.023
[6]
  log2 fold change: -0.034
[19]
  log2 fold change: 0.099

## DOP1A (UniProt Q5JWR5)
[1]
  log2 fold change: 0.177
[2]
  log2 fold change: 0.009
[3]
  log2 fold change: -0.152
[14]
  log2 fold change: 0.035
[17]
  log2 fold change: -0.093
[6]
  log2 fold change: -0.054
[7]
  log2 fold change: 0.092

## EIF4G1 (UniProt Q04637)
[12]
  log2 fold change: 0.171
[13]
  log2 fold change: 0.018
[15]
  log2 fold change: -0.356
[4]
  log2 fold change: -0.301
[5]
  log2 fold change: -0.425
[18]
  log2 fold change: -0.334
[8]
  log2 fold change: 0.067

## DNAL1 (UniProt Q4LDG9)
[12]
  log2 fold change: -0.034
[2]
  log2 fold change: 0.053
[13]
  log2 fold change: -0.07
[14]
  log2 fold change: -0.654 (active)
[9]
  log2 fold change: -0.113
[15]
  log2 fold change: 0.091
[16]
  log2 fold change: 0.012
[17]
  log2 fold change: -0.082
[18]
  log2 fold change: 0.042
[10]
  log2 fold change: 0.042
[6]
  log2 fold change: 0.183
[11]
  log2 fold change: 0.007
[19]
  log2 fold change: 0.093

## FAM160A2 isoform 2 (UniProt Q8N612)
[2]
  log2 fold change: 0.2
[14]
  log2 fold change: -0.012
[9]
  log2 fold change: -0.134
[4]
  log2 fold change: -0.071
[5]
  log2 fold change: 0.027
[16]
  log2 fold change: 0.029
[17]
  log2 fold change: -0.003
[10]
  log2 fold change: -0.029
[6]
  log2 fold change: -0.326
[11]
  log2 fold change: 0.013
[19]
  log2 fold change: 0.004
[20]
  log2 fold change: -0.146
[8]
  log2 fold change: 0.102

## DNAH10 (UniProt Q8IVF4)
[1]
  log2 fold change: 0.325
[2]
  log2 fold change: 0.251
[3]
  log2 fold change: -0.187
[14]
  log2 fold change: -0.054
[4]
  log2 fold change: -0.052
[5]
  log2 fold change: 0.137
[16]
  log2 fold change: 0.004
[17]
  log2 fold change: 0.018
[6]
  log2 fold change: -0.127
[7]
  log2 fold change: 0.162
[19]
  log2 fold change: -0.106
[20]
  log2 fold change: -0.154
[8]
  log2 fold change: -0.022

## ENTPD7 (UniProt Q9NQZ7)
Chain of UniProt Q9NQZ7 (Q9NQZ7 whole entry, looked up): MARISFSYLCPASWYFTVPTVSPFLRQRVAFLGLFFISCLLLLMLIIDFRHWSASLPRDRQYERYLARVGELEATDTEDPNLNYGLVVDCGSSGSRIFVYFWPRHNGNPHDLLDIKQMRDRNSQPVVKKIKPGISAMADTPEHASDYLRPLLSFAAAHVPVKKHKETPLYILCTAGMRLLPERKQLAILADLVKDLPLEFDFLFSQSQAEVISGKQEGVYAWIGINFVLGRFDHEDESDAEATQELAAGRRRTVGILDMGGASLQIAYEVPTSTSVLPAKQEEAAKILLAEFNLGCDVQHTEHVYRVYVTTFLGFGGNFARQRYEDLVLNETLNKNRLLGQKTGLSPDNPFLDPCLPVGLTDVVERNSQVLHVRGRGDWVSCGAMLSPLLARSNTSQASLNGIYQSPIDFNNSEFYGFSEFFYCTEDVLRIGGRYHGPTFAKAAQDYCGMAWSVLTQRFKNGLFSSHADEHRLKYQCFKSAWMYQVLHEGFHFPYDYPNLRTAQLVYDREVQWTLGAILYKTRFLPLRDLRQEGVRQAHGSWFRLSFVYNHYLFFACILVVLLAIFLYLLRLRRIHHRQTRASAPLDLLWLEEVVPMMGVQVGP
[1]
  log2 fold change: 0.096
[2]
  log2 fold change: -0.028
[3]
  log2 fold change: -0.181
[14]
  log2 fold change: 0.063
[4]
  log2 fold change: -0.042
[5]
  log2 fold change: 0.037
[16]
  log2 fold change: -0.146
[17]
  log2 fold change: -0.013
[6]
  log2 fold change: 0.181
[7]
  log2 fold change: -0.043
[19]
  log2 fold change: -0.009
[20]
  log2 fold change: -0.022
[8]
  log2 fold change: -0.016

## FADS1 (UniProt F5GYH4)
[14]
  log2 fold change: 0.155
[4]
  log2 fold change: 0.057
[5]
  log2 fold change: 0.002
[16]
  log2 fold change: 0.02
[17]
  log2 fold change: -0.093
[19]
  log2 fold change: 0.075
[8]
  log2 fold change: -0.097

## CTSS (UniProt P25774)
Chain of UniProt P25774 (P25774 whole entry, looked up): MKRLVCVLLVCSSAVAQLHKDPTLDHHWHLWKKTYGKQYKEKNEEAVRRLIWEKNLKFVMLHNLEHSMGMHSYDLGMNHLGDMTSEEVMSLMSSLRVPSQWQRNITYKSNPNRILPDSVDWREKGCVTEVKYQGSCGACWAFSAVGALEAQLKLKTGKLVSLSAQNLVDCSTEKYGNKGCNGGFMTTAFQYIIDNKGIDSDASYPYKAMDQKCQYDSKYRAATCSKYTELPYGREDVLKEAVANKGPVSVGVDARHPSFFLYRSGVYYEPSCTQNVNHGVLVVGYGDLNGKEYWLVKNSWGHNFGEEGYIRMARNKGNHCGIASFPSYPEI
[9]
  log2 fold change: -0.215
[4]
  log2 fold change: 0.144
[5]
  log2 fold change: 0.545
[16]
  log2 fold change: -0.023
[10]
  log2 fold change: -0.026
[11]
  log2 fold change: 0.12
[19]
  log2 fold change: -0.001
[8]
  log2 fold change: 0.316

## F2RL3 (UniProt Q96RI0)
[1]
  log2 fold change: -0.056
[12]
  log2 fold change: 0.026
[3]
  log2 fold change: -0.083
[13]
  log2 fold change: 0.039
[9]
  log2 fold change: -0.052
[15]
  log2 fold change: -0.12
[4]
  log2 fold change: -0.161
[5]
  log2 fold change: 0.065
[18]
  log2 fold change: 0.02
[10]
  log2 fold change: -0.084
[7]
  log2 fold change: 0.081
[11]
  log2 fold change: 0.021
[8]
  log2 fold change: 0.1

## EEF1D isoform 3 (UniProt P29692)
Chain of UniProt P29692 (P29692 whole entry, looked up): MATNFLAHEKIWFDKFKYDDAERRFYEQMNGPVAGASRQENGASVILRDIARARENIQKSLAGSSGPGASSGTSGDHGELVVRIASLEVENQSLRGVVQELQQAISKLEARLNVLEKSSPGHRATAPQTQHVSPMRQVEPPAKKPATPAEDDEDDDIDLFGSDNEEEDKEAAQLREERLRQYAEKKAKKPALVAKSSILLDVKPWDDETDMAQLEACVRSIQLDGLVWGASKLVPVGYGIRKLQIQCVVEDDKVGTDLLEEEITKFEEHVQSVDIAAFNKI
[1]
  log2 fold change: -0.009
[3]
  log2 fold change: 0.009
[4]
  log2 fold change: -0.16
[5]
  log2 fold change: -0.087
[7]
  log2 fold change: -0.27
[8]
  log2 fold change: 0.605

## DCP2 (UniProt Q8IU60)
[12]
  log2 fold change: 0.176
[2]
  log2 fold change: -0.117
[13]
  log2 fold change: -0.118
[9]
  log2 fold change: 0.021
[15]
  log2 fold change: -0.073
[4]
  log2 fold change: -0.134
[5]
  log2 fold change: -0.064
[16]
  log2 fold change: -0.372
[18]
  log2 fold change: -0.265
[10]
  log2 fold change: 0.105
[6]
  log2 fold change: 0.147
[11]
  log2 fold change: 0.185
[19]
  log2 fold change: 0.038
[8]
  log2 fold change: -0.111

## ENTR1 (UniProt Q96C92)
[1]
  log2 fold change: -0.015
[3]
  log2 fold change: 0.043
[7]
  log2 fold change: -0.156

## EPHB4 (UniProt P54760)
Chain of UniProt P54760 (P54760 whole entry, looked up): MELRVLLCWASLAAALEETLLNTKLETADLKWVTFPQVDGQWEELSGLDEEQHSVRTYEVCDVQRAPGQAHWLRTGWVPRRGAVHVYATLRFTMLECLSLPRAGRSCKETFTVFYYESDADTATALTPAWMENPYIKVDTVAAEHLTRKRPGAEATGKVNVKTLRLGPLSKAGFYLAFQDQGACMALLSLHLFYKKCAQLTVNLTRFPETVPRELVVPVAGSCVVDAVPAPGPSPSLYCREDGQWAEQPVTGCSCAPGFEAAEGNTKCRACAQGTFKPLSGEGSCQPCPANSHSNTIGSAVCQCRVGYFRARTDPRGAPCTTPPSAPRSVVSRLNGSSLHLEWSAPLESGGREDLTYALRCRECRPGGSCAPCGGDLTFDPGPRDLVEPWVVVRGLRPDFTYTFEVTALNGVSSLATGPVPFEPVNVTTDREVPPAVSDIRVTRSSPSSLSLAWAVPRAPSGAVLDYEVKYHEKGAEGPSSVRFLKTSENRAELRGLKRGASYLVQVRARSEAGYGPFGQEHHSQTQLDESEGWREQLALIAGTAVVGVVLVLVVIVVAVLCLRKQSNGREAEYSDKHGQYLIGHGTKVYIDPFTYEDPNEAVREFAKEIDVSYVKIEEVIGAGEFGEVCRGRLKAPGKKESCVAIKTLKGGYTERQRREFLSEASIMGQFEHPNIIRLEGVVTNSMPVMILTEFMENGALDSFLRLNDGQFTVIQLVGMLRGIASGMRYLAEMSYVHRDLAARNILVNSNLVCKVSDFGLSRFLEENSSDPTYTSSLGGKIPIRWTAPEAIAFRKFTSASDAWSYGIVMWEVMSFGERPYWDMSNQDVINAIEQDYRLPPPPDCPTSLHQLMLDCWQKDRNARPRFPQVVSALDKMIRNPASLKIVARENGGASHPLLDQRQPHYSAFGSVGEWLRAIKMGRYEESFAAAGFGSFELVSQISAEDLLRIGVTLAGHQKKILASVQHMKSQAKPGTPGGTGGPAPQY
[9]
  log2 fold change: -0.151
[10]
  log2 fold change: 0.131
[11]
  log2 fold change: 0.241

## FAM135A (UniProt Q9P2D6)
Chain of UniProt Q9P2D6 (Q9P2D6 whole entry, looked up): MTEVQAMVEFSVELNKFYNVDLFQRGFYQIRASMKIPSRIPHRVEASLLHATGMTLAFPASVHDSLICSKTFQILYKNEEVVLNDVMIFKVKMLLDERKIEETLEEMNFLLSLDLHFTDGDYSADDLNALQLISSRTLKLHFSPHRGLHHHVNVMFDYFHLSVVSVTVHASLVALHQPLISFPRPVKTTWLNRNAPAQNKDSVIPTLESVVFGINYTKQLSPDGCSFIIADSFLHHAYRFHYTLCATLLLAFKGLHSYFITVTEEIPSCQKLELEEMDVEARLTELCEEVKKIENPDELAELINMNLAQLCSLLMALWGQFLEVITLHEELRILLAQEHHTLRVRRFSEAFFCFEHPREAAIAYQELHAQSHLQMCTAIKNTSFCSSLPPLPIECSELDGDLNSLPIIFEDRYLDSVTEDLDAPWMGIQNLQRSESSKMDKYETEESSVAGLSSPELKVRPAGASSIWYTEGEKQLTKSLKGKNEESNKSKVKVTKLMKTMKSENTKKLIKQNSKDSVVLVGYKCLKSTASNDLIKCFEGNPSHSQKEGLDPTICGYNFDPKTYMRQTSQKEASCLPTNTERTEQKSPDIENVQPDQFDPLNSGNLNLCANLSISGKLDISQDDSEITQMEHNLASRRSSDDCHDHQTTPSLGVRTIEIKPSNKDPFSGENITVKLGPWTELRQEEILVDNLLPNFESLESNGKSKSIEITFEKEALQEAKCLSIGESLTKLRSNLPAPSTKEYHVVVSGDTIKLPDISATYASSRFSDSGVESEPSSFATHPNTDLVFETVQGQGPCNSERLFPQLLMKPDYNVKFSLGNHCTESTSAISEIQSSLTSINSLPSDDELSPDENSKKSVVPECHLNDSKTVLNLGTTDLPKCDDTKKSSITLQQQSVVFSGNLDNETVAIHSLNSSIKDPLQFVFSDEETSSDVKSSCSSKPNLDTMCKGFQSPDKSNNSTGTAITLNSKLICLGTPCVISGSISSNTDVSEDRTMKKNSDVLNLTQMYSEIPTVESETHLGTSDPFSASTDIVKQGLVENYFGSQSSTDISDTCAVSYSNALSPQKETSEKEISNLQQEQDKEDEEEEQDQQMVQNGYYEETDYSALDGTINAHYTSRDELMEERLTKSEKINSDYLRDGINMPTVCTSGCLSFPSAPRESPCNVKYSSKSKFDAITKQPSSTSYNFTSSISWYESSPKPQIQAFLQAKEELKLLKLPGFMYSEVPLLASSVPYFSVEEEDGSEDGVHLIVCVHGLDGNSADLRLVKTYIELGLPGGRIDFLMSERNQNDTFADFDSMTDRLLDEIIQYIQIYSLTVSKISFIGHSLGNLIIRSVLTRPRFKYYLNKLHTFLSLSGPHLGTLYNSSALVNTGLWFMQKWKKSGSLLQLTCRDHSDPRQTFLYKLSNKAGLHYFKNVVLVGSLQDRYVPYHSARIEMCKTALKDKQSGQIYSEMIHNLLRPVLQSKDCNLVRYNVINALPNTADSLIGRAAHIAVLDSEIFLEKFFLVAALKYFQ
[1]
  log2 fold change: 0.033
[2]
  log2 fold change: 0.07
[3]
  log2 fold change: -0.116
[6]
  log2 fold change: 0.009
[7]
  log2 fold change: 0.051
[20]
  log2 fold change: -0.002

## EDRF1 (UniProt Q3B7T1)
[1]
  log2 fold change: 0.066
[2]
  log2 fold change: -0.038
[3]
  log2 fold change: -0.119
[14]
  log2 fold change: -0.017
[9]
  log2 fold change: -0.033
[17]
  log2 fold change: 0.068
[10]
  log2 fold change: 0.04
[6]
  log2 fold change: 0.048
[7]
  log2 fold change: 0.004
[11]
  log2 fold change: 0.066

## DERPC (UniProt P0CG12)
Chain of UniProt P0CG12 (P0CG12 whole entry, looked up): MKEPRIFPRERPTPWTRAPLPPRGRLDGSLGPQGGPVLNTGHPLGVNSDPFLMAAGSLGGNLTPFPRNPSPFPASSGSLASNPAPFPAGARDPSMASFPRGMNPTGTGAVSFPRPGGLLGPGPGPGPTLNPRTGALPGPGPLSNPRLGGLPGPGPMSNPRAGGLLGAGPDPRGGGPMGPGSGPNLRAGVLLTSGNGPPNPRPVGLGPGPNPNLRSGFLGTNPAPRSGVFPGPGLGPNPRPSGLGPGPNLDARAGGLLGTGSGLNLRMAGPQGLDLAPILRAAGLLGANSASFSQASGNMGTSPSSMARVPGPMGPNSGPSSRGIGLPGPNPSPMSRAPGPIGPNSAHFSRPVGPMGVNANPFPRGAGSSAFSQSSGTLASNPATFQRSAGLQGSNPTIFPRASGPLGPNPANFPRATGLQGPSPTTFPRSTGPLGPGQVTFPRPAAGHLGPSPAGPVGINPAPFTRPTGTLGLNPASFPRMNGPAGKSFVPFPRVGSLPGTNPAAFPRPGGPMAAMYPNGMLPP
[1]
  log2 fold change: 0.197
[3]
  log2 fold change: -0.346
[14]
  log2 fold change: 0.078
[9]
  log2 fold change: -0.034
[16]
  log2 fold change: -0.077
[17]
  log2 fold change: 0.004
[10]
  log2 fold change: 0.017
[7]
  log2 fold change: -0.003
[11]
  log2 fold change: -0.029
[19]
  log2 fold change: 0.161
[20]
  log2 fold change: 0.066

## DENND1A isoform 6 (UniProt Q8TEH3)
[14]
  log2 fold change: -0.328
[4]
  log2 fold change: -0.315
[5]
  log2 fold change: -0.034
[16]
  log2 fold change: 0.121
[17]
  log2 fold change: -0.003
[19]
  log2 fold change: -0.356
[8]
  log2 fold change: 0.113

## EID1 (UniProt Q9Y6B2)
[1]
  log2 fold change: -0.17
[2]
  log2 fold change: -0.425
[3]
  log2 fold change: 0.137
[4]
  log2 fold change: 0.092
[5]
  log2 fold change: 0.029
[6]
  log2 fold change: 0.002
[7]
  log2 fold change: 0.05
[20]
  log2 fold change: 0.05
[8]
  log2 fold change: -0.281

## ELMO1 (UniProt Q92556)
Chain of UniProt Q92556 (Q92556 whole entry, looked up): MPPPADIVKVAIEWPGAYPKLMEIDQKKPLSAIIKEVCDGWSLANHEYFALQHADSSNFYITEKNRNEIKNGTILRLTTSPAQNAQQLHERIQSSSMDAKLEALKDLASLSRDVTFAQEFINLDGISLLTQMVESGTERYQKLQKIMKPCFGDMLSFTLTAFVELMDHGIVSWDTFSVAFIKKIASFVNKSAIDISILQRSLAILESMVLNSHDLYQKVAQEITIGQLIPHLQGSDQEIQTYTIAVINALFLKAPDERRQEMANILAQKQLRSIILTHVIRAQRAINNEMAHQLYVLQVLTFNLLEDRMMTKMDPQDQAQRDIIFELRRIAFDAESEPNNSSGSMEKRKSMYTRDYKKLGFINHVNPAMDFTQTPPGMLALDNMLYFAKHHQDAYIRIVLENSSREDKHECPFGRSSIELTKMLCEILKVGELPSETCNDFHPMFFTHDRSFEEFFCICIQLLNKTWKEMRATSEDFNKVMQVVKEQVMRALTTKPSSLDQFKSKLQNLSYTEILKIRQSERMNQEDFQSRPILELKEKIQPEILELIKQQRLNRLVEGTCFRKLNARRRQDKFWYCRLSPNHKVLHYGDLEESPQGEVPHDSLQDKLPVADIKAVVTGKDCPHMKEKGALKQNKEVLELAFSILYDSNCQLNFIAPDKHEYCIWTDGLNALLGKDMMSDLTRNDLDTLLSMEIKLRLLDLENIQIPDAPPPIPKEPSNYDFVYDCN
[1]
  log2 fold change: 0.111
[2]
  log2 fold change: -0.079
[3]
  log2 fold change: -0.001
[14]
  log2 fold change: 0.037
[9]
  log2 fold change: -0.308
[16]
  log2 fold change: -0.022
[17]
  log2 fold change: -0.176
[10]
  log2 fold change: 0.069
[6]
  log2 fold change: -0.091
[7]
  log2 fold change: -0.094
[11]
  log2 fold change: 0.761 (active)
[19]
  log2 fold change: -0.161
[20]
  log2 fold change: 0.037

## DDX46, A0A0C4DG89
[2]
  log2 fold change: 0.174
[6]
  log2 fold change: -0.123
[20]
  log2 fold change: -0.005
